# Assay results: PubChem BioAssay (EPA / NIEHS)
# Several values for one entry are separate records, joined by “and”; a condition that tells them apart may be missing. Equal values may be shown once. More than one record can exist for a structure, and the calls need not agree. Activity calls are given as the source filed them. How the source made its calls: active means hit-call score of the fitted dose curve at least 0.9, where 1 is the maximum; inactive means score below 0.9.
# Read-out: Monocyte Chemoattractant Protein-1 (MCP1), CCL2 (gene 6347)
# Experiment: BSK_SAg_MCP1: BioMAP Diversity Plus: SAg Assay for Monocyte Chemoattractant Protein-1 (MCP1) Biomarker Activity (AID 2283090)
# Details: primary human HUVEC with PBMC; actives raise or lower the signal
# Experimental: BSK_SAg is a cell-based, multiplexed-readout assay that uses umbilical vein endothelium and peripheral blood mononuclear cells, a human vascular primary cell co-culture, with measurements taken at 24 hours after chemical dosing in a 96-well plate.BSK_SAg_MCP1 is an assay component measured in the BSK_SAg assay. It measures MCP-1 antibody related to regulation of gene expression using ELISA technology.Data from the assay component BSK_SAg_MCP1 was analyzed into 1 assay endpoint. This assay endpoint, BSK_SAg_MCP1, was analyzed with bidirectional fitting relative to DMSO as the negative control and baseline of activity. Using a type of binding reporter, gain or loss-of-signal activity can be used to understand changes in the signaling as they relate to the gene CCL2. Furthermore, this assay endpoint can be referred to as a primary readout, because this assay has produced multiple assay endpoints where this one serves a signaling function. To generalize the intended target to other relatable targets, this assay endpoint is annotated to the cytokine intended target family, where the subfamily is chemotactic factor.
# The levels of cell surface (or secreted, indicated by the prefix "s") biomarker endpoints were measured by ELISA. Overt cytotoxicity to cells in confluent adherent cultures (all systems other than the BT system) was assessed by measuring total protein levels using sulforhodamine B (SRB) staining in parallel cultures at the time of biomarker measurements, indicated as SRB endpoints. For proliferation assays for adherent cell types, individual cell types are cultured at sub-confluence and relative cell numbers quantified by SRB staining at time points optimized for each system (48 h: 3C and CASM3C systems; 72 h: BT and HDF3CGF systems; 96 h: SAg system). SRB was performed by staining cells with 0.1% SRB after fixation with 10% TCA and reading wells at 560 nm.Viability and proliferation of PBMC (T cells) was quantified by Alamar Blue reduction for the SAg and BT systems. For PBMC viability (referred to as PBMC Cytotoxicity within the assay endpoint names), cells were plated (75,000/well in a 96-well plate) and then chemical samples added for 1 h before addition of activators, SEB and TSST-1 (20 ng/mL final concentration each). Cells were incubated for 90 h. Then, Alamar Blue (20 uL/well) (Invitrogen, Cat DAL1100) was added for 6 h, and the plates were read with a fluorescence microplate reader at 546/580 nm (excitation/emission). For PBMC proliferation, cells were plated and activated as above but incubated for only 16 h prior to addition of Alamar Blue. Plates were read after 6 h.
Structure (SMILES),AC50,outcome
Oc1c(Cl)c(Cl)c(Cl)c(Cl)c1Cl,10.2 µM (active) and 33.6 µM (active),–
ClC1=C(Cl)[C@]2(Cl)[C@@H]3[C@H]4C[C@H]([C@@H]5O[C@H]45)[C@@H]3[C@@]1(Cl)C2(Cl)Cl,–,inactive
CCSC(=O)N(CC)C1CCCCC1,–,inactive
CC#Cc1cc(C)nc(Nc2ccccc2)n1,–,inactive
O=C(O)C(F)(F)C(F)(F)C(F)(F)C(F)(F)C(F)(F)C(F)(F)C(F)(F)C(F)(F)C(F)(F)F,30.6 µM (active) and 50.1 µM (active) and 49.7 µM (active),–
O=C(NC(=O)c1cc(F)c(F)cc1Cl)Nc1cc(F)ccc1N1CCC(C(=O)O)CC1,–,inactive
CCNc1nc(NC(C)C)nc(SC)n1,–,inactive
Cc1cccc([N+](=O)[O-])c1,–,inactive
CCOC(=O)C(O)(c1ccc(Cl)cc1)c1ccc(Cl)cc1,35.2 µM (active),–
CCOP(=S)(OCC)SCSC(C)(C)C,–,inactive
CCC(C)(c1ccc(O)cc1)c1ccc(O)cc1,20 µM (active),–
O=C(O)C(F)(F)C(F)(F)C(F)(F)C(F)(F)C(F)(F)C(F)(F)C(F)(F)C(F)(F)F,47.6 µM (active),inactive
O=C(NC(=O)c1c(F)cccc1F)Nc1cc(Cl)c(OC(F)(F)C(F)F)c(Cl)c1,–,inactive
C1CC2OC2CC1C1CO1 (stereo not given),–,inactive
C=CC(=O)NCNC(=O)C=C,–,inactive
NS(=O)(=O)C(F)(F)C(F)(F)C(F)(F)C(F)(F)C(F)(F)C(F)(F)C(F)(F)C(F)(F)F,31.2 µM (active) and 54.2 µM (active) and 54.5 µM (active),–
COS(=O)(=O)OC,–,inactive
Cc1ccccc1CO[C@@H]1C[C@@]2(C(C)C)CC[C@]1(C)O2,–,inactive
CC(C)(O)C(=O)Nc1ccc([N+](=O)[O-])c(C(F)(F)F)c1,–,inactive
COc1ccc(O)c(C(C)(C)C)c1,–,inactive

Structure (SMILES),AC50,outcome
CN(C)c1nc(=O)n(C2CCCCC2)c(=O)n1C,–,inactive
C[C@]12CCC(=O)C=C1CC[C@@H]1[C@@H]2CC[C@]2(C)C(=O)CC[C@@H]12,–,inactive
Cc1ccccc1[N+](=O)[O-],–,inactive
CCC(C)c1cc([N+](=O)[O-])cc([N+](=O)[O-])c1O (stereo not given),23.5 µM (active),–
O=C(O)C(F)(F)C(F)(F)C(F)(F)C(F)(F)C(F)(F)F,–,inactive
Cc1cc2c3c(c1)C(c1ccccc1)=N[C@@H](NC(=O)c1ccncc1)C(=O)N3CC2,20 µM (active),–
Nn1cnnc1,–,inactive
CCCCCCCCCC[N+](C)(C)CCCCCCCCCC,3.45 µM (active),–
Oc1ccc(Cl)cc1Cl,–,inactive
Cc1cc(-c2ccc(N)c(C)c2)ccc1N,–,inactive
N#Cc1ccc(N(CC(N)=O)CC(F)(F)F)cc1C(F)(F)F,–,inactive
CCCN(CCC)N=O,–,inactive
CCC(=O)O[C@H]1CC[C@H]2[C@@H]3CCC4=CC(=O)CC[C@]4(C)[C@H]3CC[C@]12C,30.1 µM (active),–
c1cc2ccc3cccc4ccc(c1)c2c34,–,inactive
CCCCCCCCOC(=O)c1ccccc1C(=O)OCCCCCCCC,–,inactive
CCC(C)(CC)c1cc(NC(=O)c2c(OC)cccc2OC)on1,–,inactive
Cc1cccc(C)c1N,–,inactive
Oc1ccc(C(c2ccc(O)cc2)(C(F)(F)F)C(F)(F)F)cc1,26.5 µM (active),–
ClC(Cl)=C(c1ccc(Cl)cc1)c1ccc(Cl)cc1,39.2 µM (active),–
